# Assay outcomes deposited in PubChem BioAssay by several laboratories.
# In the library only some 2.2% were active in any assay of this set; here they are far more common.
# aSyn UTR inh: 5' untranslated region of α-synuclein, MLPCN primary screen; inhibition, % (tested at 7.5 µM); 300,000 tested, 0.82% active; alpha-synuclein 5'UTR reporter, inhibitor activity; in the data active means inhibition above about 60%; inconclusive means no clear call, values can overlap the other calls;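 further: H4 neuroglioblastoma cells stably carrying SNCA 5'UTR luciferase fusion; 0% = DMSO wells and 100% = positive control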
# Ba/F3 V617F tox: lowers viability of Ba/F3 cells expressing EpoR and JAK2V617F. AID 1446. ATP luminescence. inhibition, % at 5.6 µM. 220,000 tested, 1.1% active;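 active means inhibition above the campaign mean plus 3 SD over all tested compounds, cut at about 24% in these data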;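 further: cytokine-independent growth of Ba/F3 cells driven by EpoR plus mutant JAK2; 0% = DMSO-treated cells and 100% = JAK inhibitor I control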
# KLF5 inh: inhibitors of KLF5 expression; 290,000 tested, 0.23% active; DLD-1 KLF5 promoter-luciferase reporter, luminescence; inhibition, % at 5 µM;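 active means inhibition above a per-plate limit of that plate's mean compound inhibition plus 3 SD, cut at about 60% in these data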;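 further: 0% = DMSO wells and 100% = LY294002 at 200 µM; higher means less KLF5 promoter-driven luciferase light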
# APP 5UTR inh: APP translation inhibition | SH-SY5Y APP 5'UTR-luciferase reporter, luminescence | 190,000 tested, 0.82% active | inhibition, % at 2 µM | AID 1285;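 active means inhibition above a set limit, derived from the sample mean plus 3 SD, cut at about 45% in these data; inconclusive means one replicate passes the limit while the other fails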
# IEC-6 tox: IEC-6 cytotoxicity, counter-screen for KLF5 inhibitors; luminescence viability; inhibition, % at 5 µM; 290,000 tested, 0.78% active; AID 1825;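 further: 0% = plate median of test compound wells and 100% = cytotoxic reference compound wells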
# BaF3 tox: counter-screen for JAK2V617F inhibitors: parental Ba/F3 viability inhibitors; CellTiter-Glo ATP luminescence; inhibition, % at 5.6 µM; 220,000 tested, 1.1% active; AID 1486;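 active means inhibition above a per-campaign cutoff, the mean inhibition of all tested compounds plus 3 SD, cut at about 27% in these data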;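 further: 0% = DMSO wells and 100% = JAK Inhibitor I control wells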
# IEC-6 tox confirm: confirmation of cytotoxic compounds in rat IEC-6 intestinal epithelial cells | shares compounds with IEC-6 tox | IEC-6 rat intestinal epithelial viability, luminescence | inhibition, % at 5 µM | 1,900 tested, 63% active;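 further: 0% = vehicle and 100% = reference cytotoxic drug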
# * hit, by the source's call; ? = inconclusive; . = no result shown. Unless noted, no stated cut-off is given here; in the data, active means inhibition above about 22%; inactive means the rest.
SMILES,aSyn UTR inh,Ba/F3 V617F tox,KLF5 inh,APP 5UTR inh,IEC-6 tox,BaF3 tox,IEC-6 tox confirm
COc1ccc(O)c(C(=O)c2coc(=N)c(C(=O)Nc3ccc(SC(F)F)cc3)c2)c1,-14.8,-4.0,-29.5,-6.7,-7.7,-1.0,.
COc1ccc(CC(=O)NCc2ccccc2)cc1,-154.2,.,44.7,.,50.0*,.,37.1*
COC(=O)c1cc(C(=O)c2c(C)cc3ccccn23)cc([N+](=O)[O-])c1,-40.7,.,3.4,.,44.3*,.,48.0*
COc1ccc(NC(=S)NNC(=O)c2ccccc2OC(F)F)cc1,-48.8,76.5*,-24.5,25.8,38.8*,55.4*,22.6*
COCCN(CC(=O)NCC1CCCO1)C(=O)CCC(=O)Nc1cc(C)ccn1 (configuration not stated),6.6,0.2,-38.4,12.7,-3.1,3.1,.
CCS(=O)(=O)c1ncc(Cl)c(C(=O)Nc2ccc(S(=O)(=O)N3CCCC(C)C3)cc2)n1 (configuration not stated),72.2*,.,55.3,.,101.4*,.,4.1
CCc1ccc2oc(C(=O)N3CCN(c4ccc(OC)cc4)CC3)cc(=O)c2c1,-5.4,.,-17.7,.,4.5,.,.
CCc1ccc(C(O)(CC(C)C)C(CN2CCOCC2)c2ccccc2)cc1 (configuration not stated),?,.,0.8,.,-5.2,.,.
COc1ccc(NC(=O)CSc2cn[nH]n2)cc1OC,-9.1,.,-16.7,.,0.0,.,.
CCOc1ncccc1C(=O)N1CCN(C(=O)c2ccccc2)CC1,-10.2,-5.9,-28.4,-4.7,-4.4,0.0,.
CC(C)[C@H]1COC(NC2=N[C@@H](C(C)C)CO2)=N1,-25.2,.,-6.5,.,-2.5,.,.
Cc1onc(-c2ccccc2Cl)c1C(=O)NC(=S)Nc1ccc(C(C)C)cc1,5.9,57.7*,-4.5,.,22.3*,62.7*,-9.9
CCOC(=O)CSC1=C(C#N)C(c2ccc(C)o2)CC(=O)N1 (configuration not stated),78.1*,73.7*,54.6,94.9*,82.9*,79.3*,59.0*
CCOC(=O)C1=C(N)n2c(s/c(=C\c3ccncc3)c2=O)=C(C(=O)OCC)C1c1ccncc1 (configuration not stated),1.8,-1.3,-0.9,6.7,3.7,10.2,.
COc1ccc(C(CCN2CCOCC2)c2c(O)cc(OC)cc2OC)cc1 (configuration not stated),7.7,.,.,.,.,.,.
COC(=O)c1ccc(N2CCN(C)CC2)c(NC(=O)c2sc3ccccc3c2Cl)c1,-43.2,.,-38.7,.,-2.2,.,.
CCOc1ccc(C(C)=O)cc1COc1cccnc1[N+](=O)[O-],-44.7,.,31.0,.,28.5*,.,23.7*
C=CC[C@]12CC=CC(=O)[C@@]1(O)O[C@H](c1ccc(OC)c(OC)c1)[C@H]2C,-94.0,.,.,.,.,.,.
COc1ccc(Nc2cc(C)nc3ncnn23)c(OC)c1,1.3,-4.1,-1.9,-3.6,1.5,-1.6,.
COc1cccc(CNC(=O)CCCN2C(=O)C(c3ccccc3)Oc3cccnc32)c1OC (configuration not stated),16.0,.,-13.3,.,-5.2,.,.
Cc1nn(-c2ccc3ccccc3c2)c(=O)c2ccccc12,-183.0,4.6,-50.9,-142.3,9.5,3.8,.
Fc1cccc(NC(=S)NNc2ccccc2)c1,-139.9,.,-11.8,.,5.6,.,.
COc1cc(O)ccc1/C=N/NC(=O)c1ccc([N+](=O)[O-])cc1,7.6,-2.5,-2.4,-12.4,-7.4,4.8,.
O=C(Nc1ccc(-c2nc3ccccc3[nH]2)cc1)c1ccc2c(c1)OCO2,-102.5,-1.7,-133.1,-45.1,-0.2,10.3,.
Cc1cc(Cl)ccc1OCCCC(=O)N1CCN(S(=O)(=O)c2ccccc2)CC1,-1.1,.,.,.,.,.,.
SMILES,aSyn UTR inh,Ba/F3 V617F tox,KLF5 inh,APP 5UTR inh,IEC-6 tox,BaF3 tox,IEC-6 tox confirm
Cc1nn(-c2ccccc2)c(C)c1/C=N/NC(=O)c1cc(-c2cccc3ccccc23)n[nH]1,-2.2,6.2,-57.8,4.3,6.8,5.2,.
Cc1ccc(SCCN2CCN(CC(C)C)CCC2=O)cc1,-37.9,.,.,.,.,.,.
COc1ccc(-c2cc(C)no2)cc1S(=O)(=O)N(C)c1ccc(C)cc1,-9.1,.,22.7,.,28.3*,.,24.6*
CCCNC(=S)N1CCC(C(=O)c2ccc(Cl)cc2)CC1,-8.6,.,-12.4,.,1.1,.,.
Cc1ccn2cc(-c3ccc(O)c(O)c3)nc2c1,41.2,.,-57.8,.,22.8*,.,13.0
CC(C)N(CCc1ccncc1)C(=S)Nc1cccc(Cl)c1,8.2,-3.6,-4.5,2.7,-3.1,0.8,.
CCCCCCCCNc1ncnc2ccccc12,-16.5,69.7*,-2.7,19.5,26.9*,62.5*,13.4
CNCCCCOc1ccc(C(C)(C)C)cc1Cl,-21.5,2.9,-21.6,-22.8,6.5,3.7,.
Cc1nsc2nc3c(F)c(F)c(F)c(F)c3cc12,-49.4,.,-2.5,.,29.4*,.,5.2
O=C(Nc1nc(-c2ccccn2)cs1)c1ccc(Br)s1,-1.4,2.1,13.3,25.1,30.1*,5.1,69.8*
CCCCn1c(N)c(N(CCOC)C(=O)CCCc2nc3ccccc3c(=O)[nH]2)c(=O)[nH]c1=O,13.5,.,.,.,.,.,.
CN(C)CCCN(C(=O)COc1ccccc1)c1nc2ccc(F)cc2s1,-20.6,1.5,-29.9,7.7,0.9,8.4,.
CCOC(=O)CNc1ccc(OC(F)(F)F)cc1,-10.2,-4.5,-24.0,.,2.0,-0.7,.
CCC(C)[C@H](NC(=O)Nc1ccc(C)cc1C)C(=O)O (some centres not stated),7.2,-3.5,18.1,.,0.3,-2.1,.
CCOc1cc(CNCCc2ccc(S(N)(=O)=O)cc2)ccc1OCc1ccc(Cl)cc1,97.5*,14.1,25.3,17.8,24.2*,18.5,11.8
CCC1CCCCN1C(=O)c1cc(COc2ccc3ncccc3c2)on1 (configuration not stated),-13.7,68.1*,0.3,12.2,23.0*,68.1*,14.8
COc1cc(C)c(C(=O)CC(=O)c2c(C)cc(OC)cc2C)c(C)c1,72.2*,.,.,.,.,.,.
O=C(Cc1ccc(Br)cc1)NCc1ccccc1,-66.9,.,35.2,.,59.6*,.,44.7*
COc1cccc(OC)c1NC(=O)CN(C)S(=O)(=O)c1ccc2c(c1)OCCO2,22.5,.,-4.5,.,4.0,.,.
CC(=O)Nc1ccc(NC(=O)c2nc(S(=O)(=O)Cc3ccccc3)ncc2Cl)cc1,1.9,.,19.2,.,25.5*,.,1.0
O=C(N/N=C/c1ccc(O)cc1)c1[nH]c2ccc(Br)cc2c1-c1ccccc1,7.6,75.3*,56.3,94.3*,82.9*,71.0*,65.4*
COc1ccc(CNC(=O)[C@H](C)NC(=O)C2CCN(S(=O)(=O)c3ccc(F)cc3)CC2)cc1,3.2,.,-29.1,.,-0.9,.,.
CC(=O)c1ccc(Nc2c3c(nc4ccccc24)CCCC3)cc1,-195.3,2.2,-9.7,.,24.6*,-3.6,20.4
COc1ccc(-n2cc(-c3ccc(Cl)cc3)[nH]c2=S)cc1,-91.1,-4.9,-42.1,.,-5.9,-0.8,.
O=C(NCc1cccnc1)c1ccc([N+](=O)[O-])o1,-117.4,1.5,-17.1,7.1,32.4*,-6.4,15.9
